# Screens (PubChem)
# Rv3671c protease: Rv3671c (M. tuberculosis) protease inhibition; P9WHR9; inhibition, % at 5.96 µM; 320,000 compounds, 0.048% hits; in the data active means inhibition above about 38%;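 further: extracellular domain of Rv3671c used as enzyme; 0% = enzyme with DMSO and 100% = no enzyme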
# Mtb UGM inh: blocks M. tuberculosis UGM enzyme. purified UGM, fluorescence polarization probe displacement. P9WIQ1. inhibition, % at 10 µM. 320,000 compounds, 0.06% hits. AID 504406; in the data active means inhibition above about 10%, passing the limit was not always enough
# Target sequence (P9WIQ1 whole entry, looked up): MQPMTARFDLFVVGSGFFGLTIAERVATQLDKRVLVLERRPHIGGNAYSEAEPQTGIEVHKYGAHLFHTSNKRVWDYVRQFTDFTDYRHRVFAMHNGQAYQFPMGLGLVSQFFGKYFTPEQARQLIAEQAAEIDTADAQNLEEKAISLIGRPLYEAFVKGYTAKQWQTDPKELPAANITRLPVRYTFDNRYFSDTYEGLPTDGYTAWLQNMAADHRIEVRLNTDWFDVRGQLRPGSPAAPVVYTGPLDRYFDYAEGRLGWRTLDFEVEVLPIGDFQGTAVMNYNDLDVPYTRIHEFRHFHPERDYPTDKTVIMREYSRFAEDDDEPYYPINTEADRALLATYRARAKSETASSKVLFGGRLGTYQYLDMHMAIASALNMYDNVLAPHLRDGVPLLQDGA
# Mtb BioA inh: BioA (M. tuberculosis) enzyme inhibition. purified M. tuberculosis BioA enzyme, plate reader. inhibition, % at 9.99 µM. 360,000 compounds, 0.096% hits; in the data active means inhibition above about 40%
# TcdB inh: TcdB glycohydrolase inhibition | 350,000 compounds, 0.24% hits | AID 652162 | TcdB glycohydrolase enzymatic assay, plate reader | inhibition, % at 9.99 µM; in the data active means inhibition above about 10%
# RecA intein inh: inhibitors of M. tuberculosis RecA intein splicing. cell-free RecA intein splicing, fluorescence. inhibition, % (no concentration beside the values). 290,000 compounds, 0.75% hits. AID 2221; in the data active means inhibition above about 30%;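 further: 0% = vehicle wells and 100% = reference inhibitor control wells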
# FadD28 binding: blocks FadD28 binding to the bisubstrate probe | AID 588549 | inhibition, % at 12.5 µM | fluorescence polarization | 360,000 compounds, 0.22% hits; in the data active means inhibition above about 8.5%, passing the limit was not always enough
# * = called active by the depositor; . = no result given. Only some compounds are listed: those with a hit (about 0.97% of all), similar ones and a draw of the others.
SMILES,Rv3671c protease,Mtb UGM inh,Mtb BioA inh,TcdB inh,RecA intein inh,FadD28 binding
O=C(O)C1Nc2c(O)cccc2C2C=CCC12 (stereo unspecified),31,1,.,-6,.,15*
CCCC(=O)N1CCN(Cc2ccc3c(c2)OCO3)CC1,-3,-3,1,.,-2,-2
O=S(=O)(O)c1ccc(O)c2cc(Nc3ccccc3)ccc12,.,.,2,-1,.,59*
C[C@@H]1CN([C@H](C)CO)C(=O)c2cc(-c3cccnc3)cnc2O[C@H]1CN(C)C(=O)c1ccccc1F,.,.,4,0,.,.
Cc1nn(-c2ccccc2C(=O)O)c(=O)c2ccccc12,-1,2,1,.,-2,0
CC(C)(C)c1ccc(NC(=O)C(=O)C2C(=O)Nc3ccccc32)cc1 (stereo unspecified),4,-2,.,1,0,27*
CC(N=Cc1ccccc1O)c1ccccc1 (stereo unspecified),-10,-1,6,.,1,2
O=C(CCN1C(=O)S/C(=C/c2ccccc2)C1=O)Nc1ccc(C(=O)O)c(O)c1,2,-5,1,1,5,-5
COc1ccc(S(=O)(=O)N[C@H]2C=C[C@@H](CC(=O)NCCc3ccncc3)O[C@H]2CO)cc1,.,.,-1,3,.,.
O=C(NCc1cccnc1)c1cc(C2CCCCN2S(=O)(=O)c2cccc3cccnc23)on1 (stereo unspecified),.,.,2,10*,.,-3
COc1ccc(Cc2c(-c3ccc(C)cc3)nc3c(C)cc(Br)cn23)c(C)c1,.,.,0,-5,.,-1
COc1ccc(F)c(C2C(C#N)=C(N)Oc3n[nH]c(C(C)(C)C)c32)c1 (stereo unspecified),8,0,1,.,7,-9
Cc1cccc(NC(=O)Cn2c(=O)oc3ccccc32)n1,-6,-2,2,-2,-2,20*
CCOC(=O)c1nn(-c2ccc(C)c(C)c2)c(=O)c2c(N)scc12,-19,2,0,.,.,0
Cc1ccc(S(=O)(=O)Oc2ccc(/C=N/N=C3/NC(=O)C(CC(=O)O)S3)cc2)cc1 (stereo unspecified),.,.,.,0,.,-6
CN(CCN1CCOCC1)C(=O)CC1C(=O)NCCN1Cc1ccccc1C(F)(F)F (stereo unspecified),-10,3,-4,19*,-6,1
C[C@H]1CN([C@@H](C)CO)C(=O)c2cccc(NC(=O)Nc3ccc4c(c3)OCO4)c2O[C@@H]1CN(C)Cc1ccc(C(=O)Nc2ccccc2N)cc1,.,.,.,1,.,.
CCCNC(=O)C[C@@H]1C[C@H]2c3cc(NC(=O)Cc4ccncc4)ccc3O[C@H]2[C@H](CO)O1,.,.,-2,.,.,.
CCOC(=O)C1=C(C)Nc2nnnn2C1c1ccc(OC)c(Br)c1 (stereo unspecified),-1,1,3,12*,5,-4
CCN(Cc1ccccc1)S(=O)(=O)c1ccc2c(c1)NC(=O)CS2,5,3,2,2,-2,-5
C[C@H](CO)N1C[C@H](C)[C@@H](CN(C)C(=O)Nc2ccc3c(c2)OCO3)OCCCC[C@H](C)Oc2ccc(NC(=O)c3ccncc3)cc2C1=O,.,.,0,-1,.,.
COC(=O)C1=C(c2ccc(F)cc2OCc2ccccc2)C[C@@H]2CC[C@H]1N2C(=O)NC(C)C,1,-1,-1,2,.,-2
CSc1cccc(NC(=O)CCc2ccccc2)c1,-3,3,.,11*,4,-2
C[C@H](CO)N1C[C@H](C)[C@H](CN(C)C(=O)Nc2ccccc2)Oc2ccc(NC(=O)CCCCCC(=O)Nc3ccccc3N)cc2C1=O,.,.,.,-1,.,.
CC(C)NC(=O)Nc1ccc2c(c1)C(=O)N([C@H](C)CO)C[C@H](C)[C@@H](CN(C)Cc1ccncc1)O2,.,.,-3,-1,.,.
SMILES,Rv3671c protease,Mtb UGM inh,Mtb BioA inh,TcdB inh,RecA intein inh,FadD28 binding
CCOc1cc(C2C(C#N)=C(N)Oc3n[nH]c(C)c32)ccc1OCCN1CCOCC1 (stereo unspecified),-4,-1,2,.,48*,0
CNC(=O)c1nnsc1S(=O)c1ccc(Cl)cc1 (stereo unspecified),.,.,.,-2,40*,-1
C/C(=N\NC(=O)c1ccc(O)cc1)c1ccc(N2CCOCC2)cc1,-8,1,.,-1,0,-1
Cn1cnnc1SCC(=O)NC1CCCCC1,-7,0,-1,15*,-3,-3
O=S(=O)(Nc1nc(-c2ccccc2)cs1)c1cccc(C(F)(F)F)c1,-5,-2,4,1,4,4
C[C@@H]1CCCCO[C@@H](CN(C)C(=O)Nc2ccc3c(c2)OCO3)[C@H](C)CN([C@H](C)CO)C(=O)c2cc(NC(=O)NC3CCCCC3)ccc2O1,.,.,0,.,.,.
CCCCc1ccc(NC(=O)COCC)cc1,-5,1,-4,.,-2,-1
NC(=O)CC(NC(=O)c1ccccc1)c1ccc(NCCc2ccc(F)cc2)c([N+](=O)[O-])c1 (stereo unspecified),-7,0,1,10*,-2,-1
O=C(NN1C(=O)/C(=C/c2ccc(O)cc2)SC1=S)c1ccccc1O,-24,-12,-15,-3,0,19*
N#C/C(=C\c1coc2ccccc2c1=O)C(N)=S,4,0,.,0,0,-1
COc1ccc(NC(=O)N(C)C[C@@H]2OCCCC[C@H](C)Oc3ccc(NC(=O)Nc4ccc(C(F)(F)F)cc4)cc3C(=O)N([C@@H](C)CO)C[C@H]2C)cc1,.,.,-1,-1,.,.
O=C(Cc1ccncc1)N1CC[C@@H]2[C@H](CO)Nc3ccc(Br)cc3[C@@H]21,.,.,16,.,.,.
Cc1n[nH]c(C)c1N1C(=O)c2cccc3cc(Br)cc(c23)C1=O,1,-1,58*,.,0,0
COCCNC(=O)Cn1cc(/C=C2\C(=O)NC(=O)N(c3ccccc3F)C2=O)c2ccccc21,-11,15*,0,0,-4,2
COc1ccc(-c2cc(=O)[nH]c3ccccc23)cc1,-6,11*,0,1,.,-2
COc1ccc(/C=C2\CCCc3c2nc2ccccc2c3C(=O)O)cc1OC,2,48*,.,.,-39,.
O=C(O)C1Nc2c(Cl)cc(Cl)cc2C2C=CCC12 (stereo unspecified),3,0,1,.,6,14*
C[C@@H]1CCCCO[C@H](CN(C)C(=O)c2ccccc2)[C@@H](C)CN([C@H](C)CO)C(=O)c2cc(NC(=O)CCCN(C)C)ccc2O1,.,.,0,0,.,.
O=C(c1ccc2c(c1)OCO2)N1CC(=O)N2[C@H](CO)[C@@H](c3ccc(C#CCC4CCCC4)cc3)[C@H]2C1,.,.,.,1,.,.
O=c1cccccc1NN=C1CCCCC1,-1,3,-2,0,-3,0
CCOC(=O)c1ccc(NC(=S)NNC(=O)COC)cc1,7,-1,-1,.,-4,0
